Results taken from PubChem BioAssay (NCI).
This is part of a sample that, as a whole, favours compounds with a hit. Of some 79,000 tested, about 15% had one in any assay. Active and inactive are the calls of the source. No stated cut-off is given here; in the data, active means growth inhibition above about 70%; inactive means the rest.

Columns and labels:
[1] = NCI Yeast Anticancer Drug Screen. Data for the rad50 strain (AID 155);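 further: 0% = growth of vehicle-only cultures of the same strain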; conditions: S. cerevisiae rad50 strain growth inhibition; at 50.0 µM; stronger effect = higher value
In short: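 DNA repair mutant yeast, compound exposure, growth read-out; inhibition is taken relative to vehicle.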

[2] = NCI Yeast Anticancer Drug Screen. Data for the mec2-1 strain (AID 157); conditions: S. cerevisiae mec2-1 strain, at 50.0 µM, stronger effect = higher value
In short: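 mec2-1 yeast strain, carrying an alteration in DNA damage repair or cell cycle control, was exposed to compounds; growth inhibition was measured relative to vehicle-treated controls.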

[3] = NCI Yeast Anticancer Drug Screen. Data for the sgs1 mgt1 strain (AID 161);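 further: 0% = growth of cultures given vehicle only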; conditions: S. cerevisiae sgs1 mgt1 strain, at 50.0 µM, stronger effect = higher value
In short: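 This yeast growth screen uses a strain with defined DNA-repair lesions; compound-treated growth is compared with vehicle-treated growth.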

[4] = NCI Yeast Anticancer Drug Screen. Data for the cln2 rad14 strain (AID 165);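 further: 0% = growth equal to vehicle treated cultures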; conditions: S. cerevisiae cln2 rad14 strain, at 50.0 µM, stronger effect = higher value
In short: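 Yeast carrying cln2 and rad14 alterations (cell cycle control and DNA damage repair) were exposed to compounds. Growth inhibition was measured against vehicle-treated controls.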

[5] = NCI Yeast Anticancer Drug Screen. Data for the bub3 strain (AID 167); conditions: S. cerevisiae bub3 mutant strain, at 50.0 µM, stronger effect = higher value
In short: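 In this screen, a yeast mutant lacking normal mitotic checkpoint function is challenged with compound. Relative growth versus vehicle gives the inhibition value.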

[6] = NCI Yeast Anticancer Drug Screen. Data for the mlh1 rad18 strain (AID 175); conditions: S. cerevisiae mlh1 rad18 strain growth inhibition; at 50.0 µM; stronger effect = higher value
In short: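 Growth inhibition of the yeast strain was measured after compound exposure and expressed relative to vehicle-treated controls. The strain carries defined defects in DNA damage repair.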

Measured: growth inhibition

O=S1c2ccc(Cl)cc2CC(SSC2Cc3cc(Cl)ccc3S(=O)c3ccccc32)c2ccccc21 (stereo unspecified)
inactive: [1] 18.5% | [2] -35.6% | [3] -7.65% | [4] 6.15% | [5] 10.5% | [6] -9%

CCOC(=O)/C(=N/Nc1ccc(C)cc1)N1C(=S)C=C(C)NN(C)C1=S
inactive: [1] -34.3% | [2] 4% | [3] -31.1% | [4] -13.3% | [5] -19.7% | [6] -30.9%

CCOC(=O)N1C(=O)c2ccccc2C1=O
inactive: [1] -7.35% | [2] -13.2% | [3] -16.8% | [4] -8.75% | [5] -13.3% | [6] -9.25%

COC1OC2COC1(OCc1ccccc1)C1OC(C)(C)OC21 (stereo unspecified)
inactive: [1] -23.8% | [2] -5.85% | [3] -29.9% | [4] -0.8% | [5] -26.2% | [6] 5.35%

CC1NC(=O)C2Cc3ccc(O)c(c3)Oc3cccc(c3)C(O)C(C(=O)N2C)N(C)C(=O)C(C)NC(=O)C(Cc2ccc(O)c(O)c2)N(C)C(=O)C(C)NC1=O (stereo unspecified)
inactive: [1] 6.75% | [2] -19.3% | [3] 6.6% | [4] 6.15% | [5] 10.7% | [6] 6.55%

COC(=O)Cc1oc(=O)n(-c2ccccc2)c(=O)c1C(=O)OC
inactive: [1] 6.75% | [2] -3.05% | [3] 2.05% | [4] -10.5% | [5] 10.1% | [6] -3.6%

CCCCN1CCSC1=S
active: [1] 99.5% | [2] 99.7% | [3] 98.2% | [4] 98% | [5] 99.5% | [6] 99.5%

O=C(O)COc1cc2c(cc1Cc1ccc3c(c1)OCO3)OCO2
inactive: [1] 2.5% | [2] 13.1% | [3] 0.25% | [4] 1.15% | [5] 10.3% | [6] 8.35%

O=[N+]([O-])c1ccc(N(CCO)CCO)nc1
inactive: [1] -15.7% | [2] -76.6% | [3] 5.15% | [4] 19.5% | [5] -19.3% | [6] -17.8%

CC1CN(Cc2ccccc2)C(=O)C1=O (stereo unspecified)
inactive: [1] -20.4% | [2] 17.1% | [3] -21.3% | [4] -12.7% | [5] -9.8% | [6] -11.9%

CC1CC[P+](C)(Cc2ccccc2)C1 (mixture of isomers)
inactive: [1] 8.7% | [2] 0.8% | [3] -18.4% | [4] 1.9% | [5] 5.45% | [6] 18.6%

C1CNCCNCCN1
inactive: [1] 7.65% | [2] -1.05% | [3] 10.1% | [4] 21.1% | [5] 25.5% | [6] -4.3%

CCS(=O)CCCN1CCc2ccccc2C1 (stereo unspecified)
inactive: [1] 25.5% | [2] -0.95% | [3] 13.9% | [4] -33% | [5] -3% | [6] -5.95%

C[C@]12CCC(=O)C=C1CC[C@@H]1C2CC[C@]2(C)NC(=O)C(C#N)CC12 (stereo partly specified)
inactive: [1] -29.1% | [2] -10.2% | [3] -14.9% | [4] -23.9% | [5] -15.2% | [6] -9.6%

CCCC(=O)NC(Nc1ccc(S(=O)(=O)Nc2ccc(OC)nn2)cc1)(C(F)(F)F)C(F)(F)F
inactive: [1] 1.55% | [2] -19.1% | [3] -0.6% | [4] 0.35% | [5] -16.8% | [6] -9.25%

O=C1OC2C3c4ccccc4C(c4c3ccc3ccccc43)C2O1 (stereo unspecified)
inactive: [1] 10.1% | [2] 10.9% | [3] 19.8% | [4] 19.7% | [5] 24.1% | [6] 29.2%

O=C(/C(=C\c1ccccc1)c1ccccc1)c1ccccc1
inactive: [1] 25.1% | [2] 32.8% | [3] 26.4% | [4] -75.2% | [5] 28.2% | [6] 21.4%

Cc1c(O)ccc2c1CCCC2
inactive: [1] 7.05% | [2] 5.75% | [3] -4.8% | [4] -34.2% | [5] 6.1% | [6] 4.65%

CCc1ccccc1NC(=O)Nc1cc(C)ccn1
inactive: [1] 25.6% | [2] 12.9% | [3] 21.8% | [4] 21.3% | [5] 32% | [6] 27.9%

CN(C)c1nc(N)nc(CS)n1
inactive: [1] 10.8% | [2] 10.4% | [3] -9.05% | [4] 10.3% | [5] -4.15% | [6] -39.5%

COc1ccc(/C=[N+](\[O-])c2ccccc2)cc1 (tested in a mixture with another compound)
inactive: [1] -2% | [2] 8.2% | [3] 4.1% | [4] 0.4% | [5] -10.8% | [6] 8.35%

O=c1[nH]nc(S(=O)(=O)NC2CCCCC2)c(=O)[nH]1
inactive: [1] 12.6% | [2] -13.1% | [3] -7.3% | [4] -20.9% | [5] 2.65% | [6] 5.6%

O=C(NC(C(=O)O)c1ccccc1)c1ccc([N+](=O)[O-])cc1 (stereo unspecified)
inactive: [1] 8.2% | [2] 10.1% | [3] 13.4% | [4] -0.6% | [5] 31.6% | [6] 11.6%

NC1CC1
inactive: [1] -8.4% | [2] -1.1% | [3] -4.6% | [4] -9.95% | [5] 11.6% | [6] -22.9%

CCN(CCOC(=O)Nc1ccc(Cl)cc1)C(=O)Nc1ccc(Cl)cc1
inactive: [1] -1.75% | [2] -36.8% | [3] 16.4% | [4] 2.8% | [5] -8.55% | [6] -18.2%

Cc1cc(=O)[nH]c2cc(NN)ccc12
inactive: [1] 10.2% | [2] -3.85% | [3] 4.85% | [4] -4.35% | [5] -0.45% | [6] 8.55%

O=C(OCc1ccccc1)c1ccccc1-c1c2ccc(=O)cc-2oc2cc(OCc3ccccc3)ccc12
inactive: [1] 33.4% | [2] 18% | [3] 40.9% | [4] 23.6% | [5] 21.3% | [6] 26.1%

COc1ccc(/C=C2\CCN(C(C)=O)C2=O)cc1
inactive: [1] 2.35% | [2] -2.65% | [3] -7.8% | [4] 2.6% | [5] 3.25% | [6] -10.7%

C=C(CCCC(C)OC(C)OCC)[Si](C)(C)C (stereo unspecified)
inactive: [1] -26.2% | [2] -52% | [3] -20.6% | [4] -7.15% | [5] -23.6% | [6] -37.9%

CCC(C)NC(=O)/C(=C\c1ccccc1O)NC(=O)c1ccccc1 (stereo unspecified)
inactive: [1] -30.1% | [2] -35.6% | [3] -2.25% | [4] -5.65% | [5] -4.3% | [6] -4.45%

C/C(=N\NS(=O)(=O)c1ccc([N+](=O)[O-])cc1)c1ccc[n+]([O-])n1
inactive: [1] -19.2% | [2] -18.6% | [3] -13.6% | [4] -2.75% | [5] 2.15% | [6] -34%

COc1ccc(CCCNC(=O)Cc2ccccc2CO)cc1OC
inactive: [1] 21.6% | [2] -46.6% | [3] -3.4% | [4] -0.8% | [5] -10.2% | [6] -48.2%

CC(O)COc1ccc(C(C)(C)C)cc1 (stereo unspecified)
inactive: [1] 3.25% | [2] -4.2% | [3] -2.45% | [4] -13% | [5] 10.8% | [6] 2.6%

COC(=O)C(C(C[N+](=O)[O-])c1ccco1)=P(c1ccccc1)(c1ccccc1)c1ccccc1 (stereo unspecified)
active: [1] 89.5%
inactive: [2] 5.25% | [3] 45.6% | [4] 8.15% | [5] 0.95% | [6] 25.1%

O=c1[nH]cc(CNc2ccccc2)c(=O)[nH]1
inactive: [1] -5.5% | [2] 4.75% | [3] -9.45% | [4] -27.8% | [5] -18.2% | [6] 8.5%

Cc1ccc(-c2cn3c(nc4ccccc43)c(C)n2)cc1
inactive: [1] -27.5% | [2] 5.5% | [3] 15.3% | [4] -7.95% | [5] 13% | [6] -29.5%

CCCCCCC1CCC(OC(C)=O)CC1 (stereo unspecified)
inactive: [1] 5.65% | [2] -4% | [3] -1.1% | [4] -0.9% | [5] 1.7% | [6] 0.55%

CC(=O)C1C(=O)NC(=O)C1=O (stereo unspecified)
inactive: [1] -2.9% | [2] -23.5% | [3] -14.2% | [4] 0.2% | [5] -18.9% | [6] -18.9%

COC(=O)c1nc(=S)[nH]c(C(=O)OC)c1C(=O)c1ccccc1O
inactive: [1] 21.9% | [2] 11.9% | [3] 14.1% | [4] 3.4% | [5] 29.1% | [6] 30%

O=C(/C=C/CBr)NC(Cc1ccccc1)C(=O)O (stereo unspecified)
inactive: [1] -1.45% | [2] -8.6% | [3] -18.1% | [4] -4% | [5] 15.6% | [6] -4.2%

O=c1cc[nH]c2ccc(Cl)cc12
inactive: [1] -10.2% | [2] 5.3% | [3] -4.4% | [4] -33.4% | [5] -7.1% | [6] -1.45%
